# Changes are numbered by the printed parent chain.
# Tests used:
# Assay in all cases: PBM; 200 nM protein, PBS
# Conditions in all cases: dsDNA, one strand shown
# [1] = biological target: T1, SIX6 (Homo sapiens, UniProt O95475 114-200, T165G)
# T1 sequence: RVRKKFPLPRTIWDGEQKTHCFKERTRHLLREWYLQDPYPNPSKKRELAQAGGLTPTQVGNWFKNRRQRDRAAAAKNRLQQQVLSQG
# [2] = biological target: HESX1 (Homo sapiens, UniProt Q9UBX0 95-180)
# [3] = biological target: HOXA2 (Homo sapiens, UniProt O43364 129-215, R185T)
# [4] = biological target: ALX3 (Homo sapiens, UniProt O95076 139-225, N203Q)
# ALX3 (Homo sapiens, UniProt O95076 139-225, N203Q), sequence (O95076 139-225 N203Q): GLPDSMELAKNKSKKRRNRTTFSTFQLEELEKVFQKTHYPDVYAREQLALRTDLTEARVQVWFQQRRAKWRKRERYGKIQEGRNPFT
# [5] = biological target: ALX3 (Homo sapiens, UniProt O95076 139-225)
# ALX3 (Homo sapiens, UniProt O95076 139-225), sequence (O95076 139-225): as the sequence (O95076 139-225 N203Q) above, with Q65N counted along it
# [6] = biological target: ALX3 (Homo sapiens, UniProt O95076 139-225, N203S)
# ALX3 (Homo sapiens, UniProt O95076 139-225, N203S), sequence (O95076 139-225 N203S): as the sequence (O95076 139-225 N203Q) above, with Q65S counted along it
# [7] = biological target: HOXA2 (Homo sapiens, UniProt O43364 129-215)
# HOXA2 (Homo sapiens, UniProt O43364 129-215), sequence (O43364 129-215): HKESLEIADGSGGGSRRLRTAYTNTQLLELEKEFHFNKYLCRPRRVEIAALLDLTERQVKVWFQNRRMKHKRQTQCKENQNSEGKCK
# [8] = biological target: T2, SIX6 (Homo sapiens, UniProt O95475 114-200, T165A)
# T2 sequence: T1 sequence with G52A
# [9] = biological target: T3, NKX2-6 (Homo sapiens, UniProt A6NCS4 118-204, R150C)
# T3 sequence: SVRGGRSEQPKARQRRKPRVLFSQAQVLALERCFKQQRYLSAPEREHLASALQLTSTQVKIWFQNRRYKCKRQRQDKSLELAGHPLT
# [10] = biological target: HOXA2 (Homo sapiens, UniProt O43364 129-215, R185K)
# HOXA2 (Homo sapiens, UniProt O43364 129-215, R185K), sequence (O43364 129-215 R185K): as the sequence (O43364 129-215) above, with R57K counted along it
# [11] = biological target: PROP1 (Homo sapiens, UniProt O75360 56-141)
# PROP1 (Homo sapiens, UniProt O75360 56-141), sequence (O75360 56-141): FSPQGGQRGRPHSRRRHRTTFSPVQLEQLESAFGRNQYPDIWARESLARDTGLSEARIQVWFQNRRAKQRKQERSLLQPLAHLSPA
# [12] = biological target: PROP1 (Homo sapiens, UniProt O75360 56-141, R99H)
# PROP1 (Homo sapiens, UniProt O75360 56-141, R99H), sequence (O75360 56-141 R99H): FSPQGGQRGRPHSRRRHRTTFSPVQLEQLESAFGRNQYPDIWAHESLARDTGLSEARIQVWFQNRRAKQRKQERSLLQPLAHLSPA
# [13] = biological target: PROP1 (Homo sapiens, UniProt O75360 56-141, F88S)
# PROP1 (Homo sapiens, UniProt O75360 56-141, F88S), sequence (O75360 56-141 F88S): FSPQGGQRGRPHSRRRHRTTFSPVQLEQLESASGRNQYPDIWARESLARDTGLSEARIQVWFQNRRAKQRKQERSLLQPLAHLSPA
# [14] = biological target: HOXA2 (Homo sapiens, UniProt O43364 129-215, Y150S)
# HOXA2 (Homo sapiens, UniProt O43364 129-215, Y150S), sequence (O43364 129-215 Y150S): as the sequence (O43364 129-215) above, with Y22S counted along it
# [15] = biological target: VAX1 (Homo sapiens, UniProt Q5SQQ9 86-172)
# VAX1 (Homo sapiens, UniProt Q5SQQ9 86-172), sequence (Q5SQQ9 86-172): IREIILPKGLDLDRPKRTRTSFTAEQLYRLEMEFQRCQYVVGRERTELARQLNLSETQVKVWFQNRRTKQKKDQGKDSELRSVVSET
# [16] = biological target: VAX1 (Homo sapiens, UniProt Q5SQQ9 86-172, T142I)
# VAX1 (Homo sapiens, UniProt Q5SQQ9 86-172, T142I), sequence (Q5SQQ9 86-172 T142I): as the sequence (Q5SQQ9 86-172) above, with T57I counted along it
# [17] = biological target: VAX1 (Homo sapiens, UniProt Q5SQQ9 86-172, K157R)
# VAX1 (Homo sapiens, UniProt Q5SQQ9 86-172, K157R), sequence (Q5SQQ9 86-172 K157R): as the sequence (Q5SQQ9 86-172) above, with K72R counted along it
# [18] = biological target: NKX3-2 (Homo sapiens, UniProt P78367 192-278, P234S)
# NKX3-2 (Homo sapiens, UniProt P78367 192-278, P234S), sequence (P78367 192-278 P234S): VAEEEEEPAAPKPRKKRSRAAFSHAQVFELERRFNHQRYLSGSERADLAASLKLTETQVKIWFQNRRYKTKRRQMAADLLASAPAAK
# [19] = biological target: NKX3-2 (Homo sapiens, UniProt P78367 192-278)
# NKX3-2 (Homo sapiens, UniProt P78367 192-278), sequence (P78367 192-278): as the sequence (P78367 192-278 P234S) above, with S43P counted along it
# [20] = biological target: CRX (Homo sapiens, UniProt O43186 26-111, R41L)
# CRX, sequence (O43186 26-111 R41L): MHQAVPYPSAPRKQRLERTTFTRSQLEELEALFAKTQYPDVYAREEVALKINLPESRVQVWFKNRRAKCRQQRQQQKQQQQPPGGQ
# HOXA2 (Homo sapiens, UniProt O43364 129-215, R185T), sequence (O43364 129-215 R185T): as the sequence (O43364 129-215) above, with R57T counted along it
# HESX1, sequence (Q9UBX0 95-180): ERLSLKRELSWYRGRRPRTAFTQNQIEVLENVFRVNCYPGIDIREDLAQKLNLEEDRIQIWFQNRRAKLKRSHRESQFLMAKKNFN
sequence,measurement,setting,value
AAGACACC,binding signal,[1],"10.6 upbm affinity estimate (log intensity, higher = more binding, comparable within an allelic series)"
GAATTCTA,binding signal,[2],"6.97 upbm affinity estimate (log intensity, higher = more binding, comparable within an allelic series)"
CGTATTAC,binding signal,[3],"9.06 upbm affinity estimate (log intensity, higher = more binding, comparable within an allelic series)"
same,binding signal,[4],"8.19 upbm affinity estimate (log intensity, higher = more binding, comparable within an allelic series)"
same,binding signal,[5],"9.9 upbm affinity estimate (log intensity, higher = more binding, comparable within an allelic series)"
same,binding signal,[6],"8.23 upbm affinity estimate (log intensity, higher = more binding, comparable within an allelic series)"
same,binding signal,[7],"9.08 upbm affinity estimate (log intensity, higher = more binding, comparable within an allelic series)"
ATAACTGC,binding signal,[2],"7.57 upbm affinity estimate (log intensity, higher = more binding, comparable within an allelic series)"
AGTGACAC,binding signal,[1],"10.6 upbm affinity estimate (log intensity, higher = more binding, comparable within an allelic series)"
same,binding signal,[8],"10.5 upbm affinity estimate (log intensity, higher = more binding, comparable within an allelic series)"
ACGATCAA,binding signal,[2],"7.32 upbm affinity estimate (log intensity, higher = more binding, comparable within an allelic series)"
CCCCCACG,binding signal,[3],"6.91 upbm affinity estimate (log intensity, higher = more binding, comparable within an allelic series)"
same,binding signal,[9],"9.26 upbm affinity estimate (log intensity, higher = more binding, comparable within an allelic series)"
same,binding signal,[10],"9.95 upbm affinity estimate (log intensity, higher = more binding, comparable within an allelic series)"
same,binding signal,[11],"6.48 upbm affinity estimate (log intensity, higher = more binding, comparable within an allelic series)"
same,binding signal,[12],"6.59 upbm affinity estimate (log intensity, higher = more binding, comparable within an allelic series)"
same,binding signal,[13],"6.32 upbm affinity estimate (log intensity, higher = more binding, comparable within an allelic series)"
same,binding signal,[14],"10.4 upbm affinity estimate (log intensity, higher = more binding, comparable within an allelic series)"
same,binding signal,[7],"6.93 upbm affinity estimate (log intensity, higher = more binding, comparable within an allelic series)"
GGTGATTA,binding signal,[3],"12.6 upbm affinity estimate (log intensity, higher = more binding, comparable within an allelic series)"
same,binding signal,[10],"13.1 upbm affinity estimate (log intensity, higher = more binding, comparable within an allelic series)"
CTCATTAC,binding signal,[3],"12.5 upbm affinity estimate (log intensity, higher = more binding, comparable within an allelic series)"
same,binding signal,[10],"13.2 upbm affinity estimate (log intensity, higher = more binding, comparable within an allelic series)"
same,binding signal,[15],"13 upbm affinity estimate (log intensity, higher = more binding, comparable within an allelic series)"
same,binding signal,[16],"12.7 upbm affinity estimate (log intensity, higher = more binding, comparable within an allelic series)"
same,binding signal,[14],"10.8 upbm affinity estimate (log intensity, higher = more binding, comparable within an allelic series)"
same,binding signal,[7],"12.3 upbm affinity estimate (log intensity, higher = more binding, comparable within an allelic series)"
same,binding signal,[17],"12.8 upbm affinity estimate (log intensity, higher = more binding, comparable within an allelic series)"
CAGTTAAG,binding signal,[3],"9.01 upbm affinity estimate (log intensity, higher = more binding, comparable within an allelic series)"
same,binding signal,[10],"11.5 upbm affinity estimate (log intensity, higher = more binding, comparable within an allelic series)"
same,binding signal,[7],"8.89 upbm affinity estimate (log intensity, higher = more binding, comparable within an allelic series)"
AACCGGGC,binding signal,[3],"7.08 upbm affinity estimate (log intensity, higher = more binding, comparable within an allelic series)"
same,binding signal,[10],"10.3 upbm affinity estimate (log intensity, higher = more binding, comparable within an allelic series)"
same,binding signal,[14],"10.3 upbm affinity estimate (log intensity, higher = more binding, comparable within an allelic series)"
same,binding signal,[18],"10.4 upbm affinity estimate (log intensity, higher = more binding, comparable within an allelic series)"
same,binding signal,[7],"7.35 upbm affinity estimate (log intensity, higher = more binding, comparable within an allelic series)"
same,binding signal,[19],"10.4 upbm affinity estimate (log intensity, higher = more binding, comparable within an allelic series)"
TCATTAGA,binding signal,[3],"12.1 upbm affinity estimate (log intensity, higher = more binding, comparable within an allelic series)"
same,binding signal,[10],"13 upbm affinity estimate (log intensity, higher = more binding, comparable within an allelic series)"
same,binding signal,[15],"12.8 upbm affinity estimate (log intensity, higher = more binding, comparable within an allelic series)"
same,binding signal,[16],"12.5 upbm affinity estimate (log intensity, higher = more binding, comparable within an allelic series)"
same,binding signal,[14],"10.6 upbm affinity estimate (log intensity, higher = more binding, comparable within an allelic series)"
same,binding signal,[7],"12.1 upbm affinity estimate (log intensity, higher = more binding, comparable within an allelic series)"
same,binding signal,[17],"12.5 upbm affinity estimate (log intensity, higher = more binding, comparable within an allelic series)"
GCTCATTA,binding signal,[3],"12.7 upbm affinity estimate (log intensity, higher = more binding, comparable within an allelic series)"
same,binding signal,[10],"13.2 upbm affinity estimate (log intensity, higher = more binding, comparable within an allelic series)"
same,binding signal,[15],"13.1 upbm affinity estimate (log intensity, higher = more binding, comparable within an allelic series)"
same,binding signal,[16],"12.8 upbm affinity estimate (log intensity, higher = more binding, comparable within an allelic series)"
same,binding signal,[14],"10.5 upbm affinity estimate (log intensity, higher = more binding, comparable within an allelic series)"
same,binding signal,[7],"12.5 upbm affinity estimate (log intensity, higher = more binding, comparable within an allelic series)"
same,binding signal,[17],"12.7 upbm affinity estimate (log intensity, higher = more binding, comparable within an allelic series)"
GGAGGCGA,binding signal,[3],"7.15 upbm affinity estimate (log intensity, higher = more binding, comparable within an allelic series)"
same,binding signal,[10],"10.6 upbm affinity estimate (log intensity, higher = more binding, comparable within an allelic series)"
same,binding signal,[14],"10.4 upbm affinity estimate (log intensity, higher = more binding, comparable within an allelic series)"
same,binding signal,[7],"7.38 upbm affinity estimate (log intensity, higher = more binding, comparable within an allelic series)"
ACACTAAT,binding signal,[3],"11.5 upbm affinity estimate (log intensity, higher = more binding, comparable within an allelic series)"
same,binding signal,[10],"12.6 upbm affinity estimate (log intensity, higher = more binding, comparable within an allelic series)"
same,binding signal,[14],"10.9 upbm affinity estimate (log intensity, higher = more binding, comparable within an allelic series)"
same,binding signal,[7],"11.3 upbm affinity estimate (log intensity, higher = more binding, comparable within an allelic series)"
ACTAATGC,binding signal,[3],"10.2 upbm affinity estimate (log intensity, higher = more binding, comparable within an allelic series)"
same,binding signal,[10],"12.2 upbm affinity estimate (log intensity, higher = more binding, comparable within an allelic series)"
same,binding signal,[14],"10.7 upbm affinity estimate (log intensity, higher = more binding, comparable within an allelic series)"
same,binding signal,[20],"10.1 upbm affinity estimate (log intensity, higher = more binding, comparable within an allelic series)"
same,binding signal,[7],"10.5 upbm affinity estimate (log intensity, higher = more binding, comparable within an allelic series)"
AGTTAACG,binding signal,[3],"9.97 upbm affinity estimate (log intensity, higher = more binding, comparable within an allelic series)"
same,binding signal,[10],"12.2 upbm affinity estimate (log intensity, higher = more binding, comparable within an allelic series)"
same,binding signal,[14],"10.7 upbm affinity estimate (log intensity, higher = more binding, comparable within an allelic series)"
same,binding signal,[7],"9.96 upbm affinity estimate (log intensity, higher = more binding, comparable within an allelic series)"
AGAATTAT,binding signal,[3],"9.79 upbm affinity estimate (log intensity, higher = more binding, comparable within an allelic series)"
same,binding signal,[10],"11.6 upbm affinity estimate (log intensity, higher = more binding, comparable within an allelic series)"
same,binding signal,[14],"10.7 upbm affinity estimate (log intensity, higher = more binding, comparable within an allelic series)"
same,binding signal,[7],"9.68 upbm affinity estimate (log intensity, higher = more binding, comparable within an allelic series)"
AATTGCTC,binding signal,[3],"10.4 upbm affinity estimate (log intensity, higher = more binding, comparable within an allelic series)"
same,binding signal,[10],"12 upbm affinity estimate (log intensity, higher = more binding, comparable within an allelic series)"
same,binding signal,[14],"10.6 upbm affinity estimate (log intensity, higher = more binding, comparable within an allelic series)"
same,binding signal,[7],"10.2 upbm affinity estimate (log intensity, higher = more binding, comparable within an allelic series)"
GAGCCCGC,binding signal,[3],"7.09 upbm affinity estimate (log intensity, higher = more binding, comparable within an allelic series)"
same,binding signal,[10],"10.2 upbm affinity estimate (log intensity, higher = more binding, comparable within an allelic series)"
same,binding signal,[14],"10.4 upbm affinity estimate (log intensity, higher = more binding, comparable within an allelic series)"
same,binding signal,[7],"7.5 upbm affinity estimate (log intensity, higher = more binding, comparable within an allelic series)"
